Compound activity from PubChem BioAssay.
An excerpt weighted towards active compounds, which were near 5.5% of everything screened.
Six1-Eya2 blk: Six1/Eya2 interaction inhibition; AlphaScreen GST-Six1/His-Eya2 binding, biochemical; hits give low values; 0.56% of 360,000 active; activity change, % (concentration not given with the values); in the data active means activity change below about -65%; inconclusive means mostly about -30% to -63%; further: on the % scale 0 is the no-effect control and ±100 the full control effect
Target sequence (O00167 whole entry, looked up): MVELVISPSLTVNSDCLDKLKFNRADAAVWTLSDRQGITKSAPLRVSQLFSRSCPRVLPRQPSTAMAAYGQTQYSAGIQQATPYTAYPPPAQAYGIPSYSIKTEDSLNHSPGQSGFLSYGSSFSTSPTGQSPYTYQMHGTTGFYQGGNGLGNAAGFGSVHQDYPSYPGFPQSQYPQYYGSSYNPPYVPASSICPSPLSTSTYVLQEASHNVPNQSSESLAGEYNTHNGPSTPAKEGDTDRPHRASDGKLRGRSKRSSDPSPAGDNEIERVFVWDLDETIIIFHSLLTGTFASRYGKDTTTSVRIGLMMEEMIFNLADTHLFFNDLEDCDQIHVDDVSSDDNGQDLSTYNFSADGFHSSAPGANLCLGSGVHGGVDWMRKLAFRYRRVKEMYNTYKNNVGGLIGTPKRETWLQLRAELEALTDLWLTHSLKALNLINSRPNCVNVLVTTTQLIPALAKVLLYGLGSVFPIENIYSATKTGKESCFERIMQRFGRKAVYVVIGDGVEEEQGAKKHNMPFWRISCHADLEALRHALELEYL
Target sequence (Q15475 whole entry, looked up): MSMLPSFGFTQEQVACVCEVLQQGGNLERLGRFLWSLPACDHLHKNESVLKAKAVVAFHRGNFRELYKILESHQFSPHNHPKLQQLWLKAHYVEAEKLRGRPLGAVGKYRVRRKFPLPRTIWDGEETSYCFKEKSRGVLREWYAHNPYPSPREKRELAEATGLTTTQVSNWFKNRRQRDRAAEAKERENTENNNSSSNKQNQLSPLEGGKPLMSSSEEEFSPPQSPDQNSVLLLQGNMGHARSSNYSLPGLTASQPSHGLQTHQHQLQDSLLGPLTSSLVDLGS
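AlphaScreen luminescence read after one hour at 37 °C in darkness. Pin-transferred compounds met GST-Six1 and His-Eya2 protein (5X stock 250 nM/500 nM) plus glutathione donor and Ni-chelate acceptor beads (5X, 50 ug/mL).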
RORg inh: ROR gamma (mouse) transcription inhibition. Drosophila S2 Gal4-RORgamma UAS-luciferase reporter, 20 h. Potency, µM (series often up to 53.6 µM), without a hit: top-dose activity change, negative = inhibition, hits mostly inhibitors. 5.4% of 310,000 active; further: potency means the concentration at half of the fitted maximal effect; on the % scale 0 is the no-effect control and ±100 the full control effect; nearly all actives have a fitted effect of over 60% in size
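Drosophila S2 cells stably expressing Gal4-DBD/mouse RORγ fusion under metallothionein promoter plus UAS-luciferase; compound 1 h, then 700 uM CuSO4 induction for 20 h at ambient temperature; inhibition read as reduced luminescence.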
CtBP-E1A blk: blocks the CtBP interaction with E1A. 0.49% of 340,000 active. AlphaScreen GST-E1A/His-CtBP binding, 1536-well; hits give low values. activity change, % (no concentration beside the values); in the data active means activity change below about -65%; inconclusive means mostly about -30% to -63%; further: on the % scale 0 is the no-effect control and ±100 the full control effect
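GST-E1A and His-tagged CtBP (125 nM each as 5X stock) were preincubated with pin-transferred compound for 2 h at 37 °C in the dark, then glutathione donor and nickel acceptor beads were added for 1 h before AlphaScreen reading.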
MBNL1 CUG block: MBNL1-poly(CUG) RNA binding inhibition; Potency, µM (highest dose often 57.5 µM), inactives show at the highest dose activity change, negative = inhibition, hits mostly inhibitors; 0.036% of 280,000 active; TR-FRET MBNL1-His/biotin-(CUG)12 binding, 665/545 ratio; Q9NR56; active means well fitted inhibition curve with a large enough effect in the signal ratio, with a control signal flat, not every such curve was filed as active; inconclusive means small, poorly fitted or top-dose-only effect, or effect the other way, or a change in a side signal; inactive means no such curve, though single readings can be large or run the other way; the % refers to the signal ratio; further: potency means the concentration at half of the fitted maximal effect; on the % scale 0 is the no-effect control and ±100 the full control effect
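Compounds (final 92 nM to 58 uM) are added to His-tagged MBNL1 and biotin-(CUG)12, then terbium anti-His antibody and streptavidin-XL665 (5 nM final). After 60 min at room temperature, the 665/545 nm ratio is read.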
CBFb RUNX1 block: inhibitors of human CBF-beta and RUNX1 interaction | 230,000 tested, under 10 active | Potency, µM (doses to about 59.8 µM), for inactives: at the highest dose activity, negative = inhibition, most hits filed as inhibitors | AlphaScreen CBFb-His/RUNX1-biotin binding, biochemical; further: % of control where 0% means no effect
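Inhibition was taken as any reduction in AlphaScreen signal from the CBF-beta–RUNX1 pair (His and biotin tags, 30 nM each), measured after compound (15 min) and bead (90 min) incubations at room temperature.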
VP16 counter: counter-screen for ROR gamma inhibitors: Gal4-VP16 reporter; Drosophila S2 Gal4-VP16 UAS-luciferase, luminescence, 20 h; Potency, µM (doses to about 53.6 µM), for inactives: top-dose activity, negative = inhibition, actives largely listed as inhibitors; 3.5% of 310,000 active;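 further: Gal4-VP16 expression switched on by copper sulfate through the metallothionein promoter; potency means the concentration at half of the fitted maximal effect; on the % scale 0 is the no-effect control and ±100 the full control effect; nearly all actives have a fitted effect of over 50% in size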
* marks the source's active call; other numbers are inactive results; ? = inconclusive; nt = not tested or not shown; [ ] = dose if it differs, or a comment. Unless noted, the call rests on the fitted dose curve; in most records, active means well fitted curve in the direction sought with a large enough effect; inconclusive means small, poorly fitted or top-dose-only effect, or another doubt; inactive means no such curve, though single readings can be large; an effect the other way counts as inactive or inconclusive.

SMILES | Six1-Eya2 blk | RORg inh | CtBP-E1A blk | MBNL1 CUG block | CBFb RUNX1 block | VP16 counter
CCC1CCCCN1C(=O)c1cc(COc2ccc3ncccc3c2)on1 (configuration not stated) | -8.5 | ? | 6.6 | 15.2% | 6.2% | 2.82µM*
Cc1c(CCC(=O)O)c(=O)oc2c(C)c3occ(-c4ccc(Br)cc4)c3cc12 | -84.9* | 29.7% | -84.3* | 130.3% | nt | -2.2%
COc1ccc(-n2c(-c3cccc(C)c3[N+](=O)[O-])n[nH]c2=S)cc1 | -15.7 | 7.94µM* | -9.7 | -0.6% | -2.0% | -5.8%
CCOc1ccc(/C=N/NC(=O)C(=O)N2CCCCCC2)c2ccccc12 | -5.7 | nt | -6.2 | ? | nt | nt
COc1ccccc1C(=O)N/C(=N/c1nc(C)cc(C)n1)Nc1ccccc1 | 9.4 | 10µM* | 5.9 | nt | -1.3% | ?
COc1ccc2c(=O)c(-c3nc(C)cs3)coc2c1 | 0.7 | 1.26µM* | -0.8 | 7.6% | 3.3% | 2.24µM*
CCc1nnc(NS(=O)(=O)c2ccc(NC(=O)c3ccc([N+](=O)[O-])s3)cc2)s1 | -15.2 | nt | -22.3 | nt | nt | nt
FC(F)(F)c1cnc(-c2cnc(-c3ccncc3)nc2)c(Cl)c1 | 6.3 | -7.2% | 2.7 | -7.4% | 0.0% | -8.9%
CCCCCCn1c(=O)n2n(c1=O)C[C@]1(OC(=O)NCc3ccccc3)CN(S(=O)(=O)c3ccc(C)cc3)C[C@]1(O)C2 | -1.4 | nt | -6.7 | nt | nt | nt
O=C(NC(=S)NC1C2CC3CC(C2)CC1C3)C12CC3CC(CC(C3)C1)C2 (configuration not stated) | 2.7 | 1µM* | -9.7 | -3.9% | -4.5% | 2.82µM*
CCn1c(COc2ccc(C)cc2)nc2ccccc21 | -3.4 | 8.91µM* | -13.7 | 15.7% | 8.9% | ?
O=C(CCN1CCCCC1)c1ccc2c(c1)OCCO2 | -13.6 | 11.2µM* | -10.6 | -1.4% | 1.3% | 7.94µM*
Cc1cccc(NC(=O)NC(C)CCc2ccccc2)c1 (configuration not stated) | 9.6 | 12.8% | 13.1 | -1.7% | 5.7% | 0.9%
O=C(COC(=O)c1ccc(O)cc1)Nc1cc(S(=O)(=O)N2CCOCC2)ccc1Cl | -4.4 | nt | -5.7 | nt | nt | nt
O=C(N/N=C/c1ccc[nH]1)c1ccccc1[N+](=O)[O-] | -4.0 | ? | -3.6 | ? | 1.3% | -88.3%
CCOC(=O)c1c(-c2ccc(C)o2)csc1NC(=S)NC(=O)N(C)C | -16.5 | 0.794µM* | -18.1 | 11.9% | -4.0% | 2.24µM*
CC(C)(C)C(=O)NC(=S)N1CCOCC1 | 0.5 | -24.3% | 7.7 | -4.8% | 3.3% | -10.9%
Cc1ccc(/C=C2\C(=O)NC(=O)N2C)o1 | 0.0 | 14.4% | -1.3 | 13.9% | nt | 5.1%
CCn1c(COc2ccc(OC)cc2)nnc1SCc1nc2ccccc2c(=O)[nH]1 | nt | 13.0% | nt | nt | -8.4% | -7.6%
COc1cc(OC)cc(C(=O)NNC(=O)C(=O)Nc2cc(OC)c(Cl)cc2OC)c1 | -9.4 | 7.94µM* | -23.7 | -4.0% | nt | -1.8%
O=S(=O)(c1ccccc1)c1ncc(C(F)(F)F)cc1Cl | -1.2 | 8.91µM* | 11.7 | -4.5% | -7.4% | 15.8µM*
COc1ccc(N/N=C(/N=Nc2nc(C)cc(=O)[nH]2)c2ccccc2)cc1 | ? | ? | -26.8 | ? | nt | 5.01µM*
CN(C)c1ccc(NC(=S)c2ccccn2)cc1 | -88.4* | 0.282µM* | -73.9* | ? | -4.0% | 0.631µM*
CC[C@@]1(O)C[C@H](O[C@H]2C[C@@H](N(C)C)[C@@H](O[C@H]3C[C@@H](O)[C@@H](O[C@H]4CCC(=O)[C@@H](C)O4)[C@@H](C)O3)[C@@H](C)O2)c2c(cc3c(c2O)C(=O)c2c(O)cccc2C3=O)[C@H]1C(=O)OC | nt | 0.316µM* | nt | nt | nt | 0.562µM*
Cc1ccccc1OCCC(=O)N1CCN(S(=O)(=O)c2ccc(Br)cc2)CC1 | -6.5 | nt | 7.8 | nt | nt | nt
SMILES | Six1-Eya2 blk | RORg inh | CtBP-E1A blk | MBNL1 CUG block | CBFb RUNX1 block | VP16 counter
COc1ccc(C2C(O)C(c3c[nH]c4ccccc34)=NN2C(=O)CCl)cc1 (configuration not stated) | -4.0 | 12.6µM* | -1.3 | ? | nt | 10µM*
Cc1ccc(-c2n[nH]c(=S)c3ccccc23)cc1 | -6.0 | 30.6% | nt | 9.2% | 15.7% | 2.3%
S=c1[nH]nc(-c2ccccn2)n1/N=C/c1c(Cl)cccc1Cl | -80.3* | ? | -1.1 | nt | -5.8% | 1.3%
NNc1ncnc2c1cnn2-c1ccccc1 | -23.9 | 11.2µM* | -13.0 | 4.1% | -1.2% | ?
OC(c1cccs1)c1nccc2ccccc12 (configuration not stated) | -0.9 | -5.9% | -10.1 | 6.8% | -3.7% | 4.9%
CCOC(=O)[C@H]1[C@H]2COc3ccc(C)cc3[C@@H]2N2C(=O)[C@@H](C)NC(=O)[C@@]12C | 4.4 | nt | 4.9 | nt | nt | nt
COc1ccc(N2CCN(CCNS(=O)(=O)c3ccc(C)cc3)CC2)cc1 | -17.4 | 3.9% | -21.5 | -11.4% | nt | 9.7%
COc1cc2c(cc1OC)C(C1C(=O)CC(C)(C)CC1=O)N(C(=O)CCl)CC2 (configuration not stated) | 36.2 | -4.1% | 37.2 | 2.7% | 8.7% | 0.9%
O=C(CSCc1ccco1)Nc1cc(C(F)(F)F)ccc1N1CCOCC1 | 30.4 | -9.1%[10 µM] | 2.2 | -5.9% | -7.0% | -0.5%
S=C(NCc1ccncc1)Nc1ccc(Cl)cc1Cl | 2.0 | 7.6% | 6.2 | -5.1% | -4.8% | -18.6%
Fc1ccc(/C=N/n2c(-c3cccs3)n[nH]c2=S)cc1 | -2.3 | 2µM* | -5.6 | -4.1% | 10.4% | 3.98µM*
N#C/C(=C(/O)COC(=O)Cc1c[nH]c2ccccc12)c1nc2ccccc2[nH]1 | -16.5 | 10µM* | -24.1 | 2.6% | -21.4% | ?
Cc1cc(NC(=S)NC(=O)CC(C)C)ccc1Br | 5.8 | 2.82µM* | 7.5 | 3.0% | 7.3% | ?
CCNC(=O)NC(=O)COC(=O)CCCSc1nc2ccccc2s1 | -3.5 | ? | -7.0 | -13.7% | -6.3% | 7.94µM*
CC(C)c1ccc2[nH]c(O)c(N=NC(=O)c3ccc(CSc4nncn4C)cc3)c2c1 | 15.7 | 5.5% | 12.7 | 19.0% | 0.7% | -0.7%
O=C(N/N=C/c1c(Cl)nc2ccccn2c1=O)c1cccnc1 | -68.8* | 1.3% | -14.0 | nt | -7.8% | -0.2%
CCC1(C)Cc2nc3[nH]c(=S)n(-c4ccc(C)cc4)c(=O)c3cc2CO1 (configuration not stated) | -4.4 | 1.26µM* | 3.6 | -2.8% | -5.2% | 14.1µM*
CC(C)c1ccc2[nH]c(O)c(N=NC(=S)NCCc3ccccc3)c2c1 | ? | 2µM* | nt | -1.5% | -0.7% | 2.24µM*
C/C(CC(=O)Nc1ccc(N(C)C)cc1)=N\NC(=O)c1ccc(Cl)cc1Cl | -6.2 | 11.2µM* | 1.0 | 6.4% | nt | -10.9%
O=[N+]([O-])c1cccc(-c2cn(-c3ccccc3)c(=S)[nH]2)c1 | -9.4 | 2µM* | nt | ? | ? | 11.2µM*
O=S(=O)(Nc1cccc(-c2cn3cccnc3n2)c1)c1ccccc1 | -83.4* | 21.7% | -21.4 | nt | -3.8% | -12.1%
CC(=O)Nc1nc2ccccc2n1Cc1ccccc1 | 1.2 | 2.24µM* | 18.1 | -6.4% | 0.5% | 5.62µM*
